Hits are enriched below; roughly 2.4% of the tested compounds scored in any of these assays.
POLH inh: DNA polymerase eta (human) inhibition. Q9Y253. recombinant Pol eta, fluorescent DNA replication assay. Potency, µM (titrated, usually from 114 µM), actives largely listed as inhibitors. 390,000 tested, 1.2% active. AID 588591
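Fluorescent replication assay: 50 nM final substrate added after a 15 min room-temperature compound preincubation with 10 nM enzyme. Signal taken at 0 min and again at 10 min.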
POLB inh: DNA polymerase beta (human) inhibition; P06746; AID 485314; Pol beta primer extension/strand displacement, fluorescence kinetic; 340,000 tested, 1.3% active; Potency, µM (series often up to 114 µM), most hits filed as inhibitors
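Pol beta (10 nM) was preincubated with compound for 15 min at room temperature. The reaction was then started with 50 nM substrate and read immediately and after a further 10 min at room temperature.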
GLS inhibitor: inhibitors of human glutaminase (GLS). O94925. GLS enzymatic activity, qHTS titration. Potency, µM (top dose mostly 45.5 µM), actives largely listed as inhibitors. 410,000 tested, 0.21% active
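Assay buffer: 45 mM KH2PO4 pH 8.2, 0.02% Tween-20. hKGA acts on L-glutamine (1 mM solution added); product glutamate is reported by an oxidase/peroxidase Amplex Red coupling, with fluorescence taken at baseline and 30 min.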
POLK inh: inhibitors of human DNA polymerase kappa; 400,000 tested, 0.53% active; Potency, µM (doses to about 107 µM), actives largely listed as inhibitors; purified Pol kappa, fluorescent DNA synthesis assay, 10 min
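Pol kappa 10 nM + cpd, 15 min RT; start w/ substrate 50 nM final; fluorescence kinetic read, 0 and 10 min. Neg ctrl: buffer, no enzyme.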
Pol iota inh: DNA polymerase iota (human) inhibition | Q9UNA4 | Pol iota fluorescent replication assay, 10 min | Potency, µM (series often up to 115 µM), most hits filed as inhibitors | 390,000 tested, 1% active | AID 588590
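Pol iota at 10 nM preincubated 15 min with compounds at room temperature; reaction started with fluorescent substrate, 50 nM final. Fluorescence read kinetically at 0 and 10 min; buffer-only wells as negative control.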
APEX1 inh: blocks human APE1 abasic DNA cleavage. Potency, µM (top dose mostly 65.8 µM), usual class: inhibitors. recombinant APE1, TAMRA/BHQ-2 abasic DNA cleavage fluorescence. 350,000 tested, 0.35% active; also: nearly all actives have a fitted effect of over 55% in size
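Enzyme (0.75 nM final) and test compound are incubated 15 min at room temperature before adding 50 nM quenched THF abasic-site duplex. Cleavage dequenches TAMRA, followed at 525/598 nm over three reads one minute apart.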
Hits are given with their value; ! = repeats disagree. Calls follow the shape of the dose curve; as a rule, active = well fitted curve in the direction sought with a large enough effect; inconclusive = small, poorly fitted or top-dose-only effect, or another doubt; inactive = no such curve, though single readings can be large; an effect the other way counts as inactive or inconclusive.

For CCOc1cc(C(=O)OCC(=O)NCc2ccco2)cc(OCC)c1OCC the results were POLH inh inconclusive, POLB inh 18µM, GLS inhibitor inactive, POLK inh inconclusive, Pol iota inh inconclusive and APEX1 inh inconclusive.
COc1ccc2c(c1O)C(=O)c1ccccc1C2=O was read as POLB inh inactive and APEX1 inh inactive.
For COc1cc(C(=O)OCC(=O)NCc2ccco2)cc(OC)c1OC the results were POLH inh inconclusive, POLB inh inconclusive, GLS inhibitor inactive, POLK inh inactive, Pol iota inh inconclusive and APEX1 inh inactive.
For C[C@H]1CN([C@@H](C)CO)C(=O)CCCn2nncc2CO[C@H]1CN(C)C(=O)c1cc(-c2ccccc2)on1 the results were POLH inh inactive and GLS inhibitor inactive.
Clc1ccc(Sc2ccc(/C=N/n3cnnc3)o2)cc1 was read as POLH inh inactive, POLB inh inactive, GLS inhibitor inactive, POLK inh inactive, Pol iota inh inactive and APEX1 inh inactive.
For CCN(CC)C(=O)CSc1nnc(-c2ccc(O)cc2)n1CC1CCCO1 (stereo unspecified) the results were POLH inh inactive, POLB inh inactive, GLS inhibitor inactive, POLK inh inactive, Pol iota inh inactive and APEX1 inh inactive.
For O=C(O)c1ccc(COc2ccccc2/C=C2\NC(=O)N(Cc3ccccc3)C2=O)cc1 the results were POLH inh inactive, POLB inh inactive, GLS inhibitor inactive, POLK inh inactive, Pol iota inh inactive and APEX1 inh inconclusive.
For COc1ccccc1CN1C(=O)c2cccc3cccc(c23)C1=O the results were POLH inh inactive, POLB inh inactive, GLS inhibitor 7.94µM, POLK inh inactive, Pol iota inh inactive and APEX1 inh inactive.
Cc1cc(S(=O)(=O)N2CCCC2)ccc1OCC(=O)NCc1ccco1 was read as POLH inh inactive, POLB inh 25.1µM, GLS inhibitor inconclusive, POLK inh inactive, Pol iota inh inconclusive and APEX1 inh inactive.
CC[n+]1c(/C=C/c2ccc(OC)c(OC)c2)ccc2ccccc21 was read as POLH inh inactive, POLB inh inconclusive, GLS inhibitor inactive, POLK inh inactive, Pol iota inh inactive and APEX1 inh inactive.
Screening Cc1cccc(/C=C/C(=O)c2ccc([N+](=O)[O-])o2)c1 returned POLH inh inconclusive, GLS inhibitor inactive, POLK inh inactive, Pol iota inh 11.2µM and APEX1 inh inactive.
`CC(=O)Nc1ccc(NC(=O)COC(=O)c2ccc(S(=O)(=O)NCc3ccco3)cc2)cc1` gave POLH inh inactive, GLS inhibitor inactive, POLK inh inactive, Pol iota inh inactive and APEX1 inh inactive.
Screening Cc1cccc(NC(=O)CSc2nc(N)cc(N)n2)c1 returned POLH inh inactive, POLB inh inactive, GLS inhibitor inactive, POLK inh inactive, Pol iota inh inactive and APEX1 inh inactive.
CCOc1cccc(NC(=O)/C(C#N)=C\c2cn(CC(=O)O)c3ccccc23)c1 was read as POLH inh inconclusive, POLB inh 50.1µM, GLS inhibitor inactive, POLK inh inactive, Pol iota inh inactive and APEX1 inh inactive.
Screening CCOC(=O)c1ccc(S(=O)(=O)Nc2nc3cc(S(=O)(=O)NC4=NCCCCC4)ccc3s2)cc1 returned POLH inh inactive, POLB inh inactive, GLS inhibitor inactive, POLK inh inactive, Pol iota inh 14µM and APEX1 inh inactive.
O=C1C=C(c2ccc3[nH]ccc3c2)C[C@@H](c2ccc(F)cc2)C1 was read as POLH inh inactive, GLS inhibitor inactive, POLK inh inactive, Pol iota inh inactive and APEX1 inh inactive.
CC1CCN(c2ccc(/C=N/n3nnnc3N)cc2[N+](=O)[O-])CC1 was read as POLH inh inactive, POLB inh inactive, GLS inhibitor inactive, POLK inh inactive, Pol iota inh inactive and APEX1 inh inactive.
For CCOc1ccc(-c2nnc(SCC(=O)c3ccc(Br)cc3)n2-c2ccccc2)cc1 the results were POLH inh inactive, POLB inh inactive, GLS inhibitor inactive, POLK inh inactive and Pol iota inh inconclusive.
For CCSC1=NN2CCS(=O)(=O)N=C2S1 the results were POLH inh inactive, POLB inh inactive, GLS inhibitor inactive, POLK inh inactive, Pol iota inh inactive and APEX1 inh inactive.
CCOC(=O)CC(=O)CSc1ncnc2c1nnn2-c1ccccc1 was read as POLH inh inactive, POLB inh inactive, GLS inhibitor inactive, POLK inh inactive, Pol iota inh inactive and APEX1 inh inactive.
For O=C(O)c1ccccc1NS(=O)(=O)c1ccc(NN=Cc2cccc(Cl)c2)c([N+](=O)[O-])c1 the results were POLH inh 20µM, GLS inhibitor inactive, POLK inh inactive, Pol iota inh inconclusive and APEX1 inh inconclusive.
For O=C(N/N=C/c1ccc2c(c1)OCO2)c1cccs1 the results were POLH inh inactive, POLB inh inactive, GLS inhibitor inactive, POLK inh inactive, Pol iota inh inactive and APEX1 inh inactive.
`N#C/C(=N\Nc1cccc([N+](=O)[O-])c1)C(=O)c1ccc(Br)cc1` gave POLH inh 79.4µM, POLB inh inactive, GLS inhibitor inactive, POLK inh inactive, Pol iota inh inconclusive and APEX1 inh inactive.
`COc1cccc(C(=O)N2CCN(C(=O)C3COc4ccccc4O3)CC2)c1` (stereo unspecified) gave POLH inh inactive, POLB inh inactive, GLS inhibitor inactive, POLK inh inactive, Pol iota inh inactive and APEX1 inh inactive.
For COc1ccc(N=CC2=C(O)c3ccccc3C2=O)c(OC)c1 the results were POLH inh inactive, POLB inh inactive, GLS inhibitor inactive, POLK inh inactive, Pol iota inh inactive and APEX1 inh inactive.
`C=CCc1ccc(OCc2ccc(C(=O)O)o2)c(OC)c1` gave POLH inh 28.2µM, POLB inh inactive, GLS inhibitor inactive, POLK inh inactive, Pol iota inh inconclusive and APEX1 inh inactive.
`CC1(C)CC(=O)C(N=Nc2cc(S(=O)(=O)N3CCOCC3)ccc2Cl)=C(O)C1` gave POLH inh inactive, POLB inh 22.4µM, GLS inhibitor inactive, POLK inh inactive, Pol iota inh inactive and APEX1 inh 10µM.
CCC/C=C1/CCCOC(C(=O)NCc2ccccn2)(C(F)(F)F)C1 (stereo unspecified) was read as POLH inh inactive, GLS inhibitor inactive, POLK inh inactive, Pol iota inh 89µM! and APEX1 inh inactive.
Screening CCOC(=O)Cc1c(C)nc2c(-c3ccc(Cl)cc3)c(C)nn2c1C returned POLH inh inactive, POLB inh inactive, GLS inhibitor inactive, POLK inh inactive, Pol iota inh inactive and APEX1 inh inactive.
For CCN(c1ccccc1)S(=O)(=O)c1ccc(Oc2ccc(-n3ccnc3)cc2)nc1 the results were POLH inh inactive, POLB inh 40µM, GLS inhibitor inactive, POLK inh inactive, Pol iota inh inactive and APEX1 inh inconclusive.
